# Source: PubChem BioAssay (Tox21)
# Values without a mark were called inactive. Results filed as inconclusive are left out. Where a call stands in place of a potency, no number is given. The source made the active and inactive calls. Calls come from the whole dose curve; as a rule, active = well fitted curve in the direction sought with a large enough effect in the repeat runs; inconclusive = weak or mixed curves; inactive = no such curve, though single readings can be large; an effect the other way counts as inactive or inconclusive.
# Columns and labels:
# [1] = A CellTox Green Cytotoxicity Assay to monitor cytotoxicity in HEK293 cells - 40 hour (AID 1224871); note: nearly all actives have a fitted effect of over 45% in size
# Procedure, shortened: (§1)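 Cells (HEK293, 600/well) and dye reagent are dispensed together. After 5 h at 37 C, 23 nL compound is pinned in. Plates stay at 37 C for 40 h with fluorescence read at 0h, 8h, 16h, 24h, 32h and 40h.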
# [2] = qHTS RealTime-Glo MT Cell Viability Assay in HEK293 cells - 16 hour (AID 1224872); note: top concentration of the series differs between compounds; nearly all actives have a fitted effect of over 50% in size
# Procedure, shortened: (§2)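 Cells + reagent dispensed (600 cells/well, HEK293) → 5 h at 37 C/5% CO2 → 23 nL compound in DMSO pinned → 40 h at 37 C → luminescence read at 0, 8, 16, 24, 32, 40 h.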
# [3] = qHTS RealTime-Glo MT Cell Viability Assay in HepG2 cells - 8 hour (AID 1224873); note: nearly all actives have a fitted effect of over 55% in size
# Procedure, shortened: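 HepG2 cells (600/well) mixed with RealTime-Glo MT reagent, settled 5 h at 37 C/5% CO2 before compound addition. Nonlytic NanoLuc luminescence from viable-cell prosubstrate reduction read repeatedly during 40 h treatment at 37 C.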
# [4] = qHTS RealTime-Glo MT Cell Viability Assay in HEK293 cells - 40 hour (AID 1224874); conditions: RealTime-Glo luminescence; max response: stronger effect = lower value; note: nearly all actives have a fitted effect of over 50% in size; note: potency is the fitted concentration of half-maximal effect
# Procedure, shortened: (§3)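 Real-time viability in HEK293: signal arises when living cells convert a prosubstrate for NanoLuc in the medium, so luminescence tracks viable cell number. Compound (23 nL, DMSO) added 5 h post-seeding; kinetic reads at 0–40 h, 37 C.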
# [5] = A CellTox Green Cytotoxicity Assay to monitor cytotoxicity in HEK293 cells - 24 hour (AID 1224875); note: series mostly up to about 77 µM; nearly all actives have a fitted effect of over 45% in size
# Procedure, shortened: as §1
# [6] = A CellTox Green Cytotoxicity Assay to monitor cytotoxicity in HepG2 cells - 16 hour (AID 1224876); note: nearly all actives have a fitted effect of over 45% in size
# Procedure, shortened: (§4)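 Cells and non-lytic dye reagent are dispensed together (600 HepG2 cells/well) and incubated 5 h before DMSO compound transfer. Kinetic fluorescence is then recorded in the same wells during 40 h at 37 C.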
# [7] = qHTS RealTime-Glo MT Cell Viability Assay in HepG2 cells - 32 hour (AID 1224877); note: nearly all actives have a fitted effect of over 55% in size
# Procedure, shortened: (§5)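 Real-time, nonlytic viability: 600 HepG2 cells/well mixed with NanoLuc enzyme plus prosubstrate; 5 h settle, compound (DMSO) added by pintool; luminescence monitored over 40 h at 37 C.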
# [8] = A CellTox Green Cytotoxicity Assay to monitor cytotoxicity in HepG2 cells - 24 hour (AID 1224878); note: nearly all actives have a fitted effect of over 45% in size
# Procedure, shortened: as §4
# [9] = qHTS RealTime-Glo MT Cell Viability Assay in HEK293 cells - 0 hour (AID 1224880)
# Procedure, shortened: as §3
# [10] = A CellTox Green Cytotoxicity Assay to monitor cytotoxicity in HEK293 cells - 32 hour (AID 1224881); note: nearly all actives have a fitted effect of over 40% in size
# Procedure, shortened: as §1
# [11] = A CellTox Green Cytotoxicity Assay to monitor cytotoxicity in HepG2 cells - 0 hour (AID 1224882); note: nearly all actives have a fitted effect of over 35% in size
# Procedure, shortened: as §4
# [12] = A CellTox Green Cytotoxicity Assay to monitor cytotoxicity in HepG2 cells - 32 hour (AID 1224883); note: nearly all actives have a fitted effect of over 50% in size
# Procedure, shortened: as §4
# [13] = A CellTox Green Cytotoxicity Assay to monitor cytotoxicity in HEK293 cells - 8 hour (AID 1224884); note: nearly all actives have a fitted effect of over 35% in size
# Procedure, shortened: as §1
# [14] = qHTS RealTime-Glo MT Cell Viability Assay in HepG2 cells - 16 hour (AID 1224885); note: nearly all actives have a fitted effect of over 50% in size
# Procedure, shortened: as §5
# [15] = qHTS RealTime-Glo MT Cell Viability Assay in HEK293 cells - 24 hour (AID 1224886)
# Procedure, shortened: as §2
# [16] = qHTS RealTime-Glo MT Cell Viability Assay in HEK293 cells - 8 hour (AID 1224887)
# Procedure, shortened: as §3
# [17] = A CellTox Green Cytotoxicity Assay to monitor cytotoxicity in HEK293 cells - 16 hour (AID 1224888); note: nearly all actives have a fitted effect of over 35% in size
# Procedure, shortened: as §1
# [18] = qHTS RealTime-Glo MT Cell Viability Assay in HepG2 cells - 0 hour (AID 1224889); note: nearly all actives have a fitted effect of over 50% in size
# Procedure, shortened: as §5
# [19] = A CellTox Green Cytotoxicity Assay to monitor cytotoxicity in HepG2 cells - 8 hour (AID 1224890); note: nearly all actives have a fitted effect of over 45% in size
# Procedure, shortened: as §4
# [20] = A CellTox Green Cytotoxicity Assay to monitor cytotoxicity in HepG2 cells - 40 hour (AID 1224879); note: nearly all actives have a fitted effect of over 40% in size
# Procedure, shortened: as §4
smiles,measurement,setting,value
CCCNC(C)C(=O)Nc1c(C)csc1C(=O)OC (stereo unspecified),Potency,[1],inactive
same,Potency,[2],inactive
same,outcome,[3],inactive
same,max response,[4],-5.59%
same,Potency,[5],inactive
same,Potency,[6],inactive
same,Potency,[7],inactive
same,Potency,[8],inactive
same,outcome,[9],inactive
same,Potency,[10],inactive
same,Potency,[11],inactive
same,Potency,[12],inactive
same,Potency,[13],inactive
same,outcome,[14],inactive
same,Potency,[15],inactive
same,Potency,[16],inactive
same,Potency,[17],inactive
same,Potency,[18],inactive
same,Potency,[19],inactive
C=CCc1cc(OC)c(O)c(C(=O)NCCO)c1,Potency,[1],inactive
same,Potency,[2],inactive
same,outcome,[3],inactive
same,max response,[4],15.9%
same,Potency,[5],inactive
same,Potency,[6],inactive
same,Potency,[7],inactive
same,Potency,[8],inactive
same,Potency,[20],inactive
same,outcome,[9],inactive
same,Potency,[10],inactive
same,Potency,[11],inactive
same,Potency,[12],inactive
same,outcome,[14],inactive
same,Potency,[15],inactive
same,Potency,[16],inactive
same,Potency,[17],inactive
same,Potency,[18],inactive
same,Potency,[19],inactive
CCCCC(CC)COC(=O)COc1cc(Cl)c(Cl)cc1Cl (stereo unspecified),Potency,[1],inactive
same,Potency,[2],inactive
same,outcome,[3],inactive
same,max response,[4],-3.13%
same,Potency,[5],inactive
same,Potency,[6],inactive
same,Potency,[7],inactive
same,Potency,[8],inactive
same,Potency,[20],inactive
same,outcome,[9],inactive
same,Potency,[10],inactive
same,Potency,[11],inactive
same,Potency,[12],inactive
same,outcome,[14],inactive
same,Potency,[15],inactive
same,Potency,[16],inactive
same,Potency,[17],inactive
same,Potency,[18],inactive
same,Potency,[19],inactive
O=C1C=CC(=O)O1,Potency,[1],inactive
same,Potency,[2],inactive
same,outcome,[3],inactive
same,max response,[4],12.6%
same,Potency,[5],inactive
same,Potency,[6],inactive
same,Potency,[7],inactive
same,Potency,[8],inactive
same,Potency,[20],inactive
same,outcome,[9],inactive
same,Potency,[10],inactive
same,Potency,[11],inactive
same,Potency,[12],inactive
same,Potency,[13],inactive
same,Potency,[15],inactive
same,Potency,[16],inactive
same,Potency,[17],inactive
same,Potency,[18],inactive
same,Potency,[19],inactive
CCNCCO,Potency,[1],inactive
same,Potency,[2],inactive
same,outcome,[3],inactive
same,max response,[4],9.13%
same,Potency,[5],inactive
same,Potency,[6],inactive
same,Potency,[7],inactive
same,Potency,[8],inactive
same,Potency,[20],inactive
same,outcome,[9],inactive
same,Potency,[10],inactive
same,Potency,[11],inactive
same,Potency,[12],inactive
same,Potency,[13],inactive
same,Potency,[15],inactive
same,Potency,[16],inactive
same,Potency,[17],inactive
same,Potency,[18],inactive
same,Potency,[19],inactive
Cc1c[nH]c(=S)[nH]c1=O,Potency,[1],inactive
same,Potency,[2],inactive
same,outcome,[3],inactive
same,max response,[4],22.1%
same,Potency,[5],inactive
same,Potency,[6],inactive
same,Potency,[7],inactive
same,Potency,[8],inactive
same,Potency,[20],inactive
same,outcome,[9],inactive
same,Potency,[10],inactive
same,Potency,[11],inactive
same,Potency,[12],inactive
same,Potency,[13],inactive
same,Potency,[15],inactive
same,Potency,[16],inactive
same,Potency,[17],inactive
same,Potency,[18],inactive
same,Potency,[19],inactive
O=C(O)[C@@H](O)[C@H](O)[C@H](O)[C@@H](O)C(=O)O,Potency,[1],inactive
same,Potency,[2],inactive
same,outcome,[3],inactive
same,max response,[4],0.215%
same,Potency,[5],inactive
same,Potency,[6],inactive
same,Potency,[7],inactive
same,Potency,[8],inactive
same,Potency,[20],inactive
same,outcome,[9],inactive
same,Potency,[10],inactive
same,Potency,[11],inactive
same,Potency,[12],inactive
same,outcome,[14],inactive
same,Potency,[15],inactive
same,Potency,[16],inactive
same,Potency,[17],inactive
same,Potency,[18],inactive
same,Potency,[19],inactive
FC(F)(F)C(Cl)(Cl)Cl,Potency,[1],inactive
same,Potency,[2],inactive
same,outcome,[3],inactive
same,max response,[4],6.41%
same,Potency,[5],inactive
same,Potency,[6],inactive
same,Potency,[7],inactive
same,Potency,[8],inactive
same,outcome,[9],inactive
same,Potency,[10],inactive
same,Potency,[11],inactive
same,Potency,[12],inactive
same,Potency,[13],inactive
same,outcome,[14],inactive
same,Potency,[15],inactive
same,Potency,[16],inactive
same,Potency,[17],inactive
same,Potency,[18],inactive
same,Potency,[19],inactive
CCN(O)CC,Potency,[1],inactive
same,Potency,[2],inactive
same,outcome,[3],inactive
same,max response,[4],12.4%
same,Potency,[5],inactive
same,Potency,[6],inactive
same,Potency,[7],inactive
same,Potency,[8],inactive
same,Potency,[20],inactive
same,outcome,[9],inactive
same,Potency,[10],inactive
same,Potency,[11],inactive
same,Potency,[12],inactive
same,outcome,[14],inactive
same,Potency,[15],inactive
same,Potency,[16],inactive
same,Potency,[17],inactive
same,Potency,[18],inactive
CC(=O)N(CC(O)CN(C(C)=O)c1c(I)c(C(=O)NCC(O)CO)c(I)c(C(=O)NCC(O)CO)c1I)c1c(I)c(C(=O)NCC(O)CO)c(I)c(C(=O)NCC(O)CO)c1I (stereo unspecified),Potency,[1],inactive
same,Potency,[2],inactive
same,outcome,[3],inactive
same,max response,[4],0.602%
same,Potency,[5],inactive
same,Potency,[6],inactive
same,Potency,[7],inactive
same,Potency,[8],inactive
same,Potency,[20],inactive
same,outcome,[9],inactive
same,Potency,[10],inactive
same,Potency,[11],inactive
same,Potency,[12],inactive
same,outcome,[14],inactive
same,Potency,[15],inactive
same,Potency,[16],inactive
same,Potency,[17],inactive
same,Potency,[18],inactive
same,Potency,[19],inactive
CN1C(=O)CC(c2ccccc2)C1=O (stereo unspecified),Potency,[1],inactive
same,Potency,[2],inactive
same,outcome,[3],inactive
same,max response,[4],11.9%
same,Potency,[5],inactive
same,Potency,[6],inactive
same,Potency,[7],inactive
same,Potency,[8],inactive
same,Potency,[20],inactive
same,outcome,[9],inactive
same,Potency,[10],inactive
same,Potency,[11],inactive
same,Potency,[12],inactive
same,outcome,[14],inactive
same,Potency,[15],inactive
same,Potency,[16],inactive
same,Potency,[17],inactive
same,Potency,[18],inactive
Cc1nc(N)nc(N)c1-c1ccc(Cl)c(Cl)c1,Potency,[1],inactive
same,Potency,[2],inactive
same,outcome,[3],inactive
same,Potency,[4],1070 nM (active)
same,Potency,[5],inactive
same,Potency,[6],inactive
same,Potency,[7],inactive
same,Potency,[8],inactive
same,Potency,[20],inactive
same,outcome,[9],inactive
same,Potency,[10],inactive
same,Potency,[11],inactive
same,Potency,[12],inactive
same,outcome,[14],inactive
same,Potency,[17],inactive
same,Potency,[18],inactive
same,Potency,[19],inactive
O=C(O)c1cccc(Cl)c1Cl,Potency,[1],inactive
same,Potency,[2],inactive
same,outcome,[3],inactive
same,max response,[4],-7.63%
same,Potency,[5],inactive
same,Potency,[6],inactive
same,Potency,[7],inactive
same,Potency,[8],inactive
same,outcome,[9],inactive
same,Potency,[10],inactive
same,Potency,[11],inactive
same,Potency,[12],inactive
same,Potency,[13],inactive
same,outcome,[14],inactive
same,Potency,[15],inactive
same,Potency,[16],inactive
same,Potency,[17],inactive
same,Potency,[18],inactive
CCCNC(C)(C)COC(=O)c1ccccc1,Potency,[1],inactive
same,Potency,[2],inactive
same,outcome,[3],inactive
same,max response,[4],2.27%
same,Potency,[5],inactive
same,Potency,[6],inactive
same,Potency,[7],inactive
same,Potency,[8],inactive
same,outcome,[9],inactive
same,Potency,[10],inactive
same,Potency,[11],inactive
same,Potency,[12],inactive
same,Potency,[13],inactive
same,outcome,[14],inactive
same,Potency,[15],inactive
same,Potency,[16],inactive
same,Potency,[17],inactive
same,Potency,[18],inactive
same,Potency,[19],inactive
